rCAG RNA binder – r(CAG) repeat RNA binding | AID 651821 | inhibition, % at 3 µM | 1.3% of 370,000 active | TO-PRO-1 dye displacement fluorescence;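 active = inhibition above the plate cutoff, the mean of all test compounds on that plate plus 3 SD, cut at about 35% in these data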;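 note: higher means more dye released from RNA so lower well fluorescence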
NadD inh – blocks S. aureus nicotinate mononucleotide adenylyltransferase; purified NadD enzyme, colorimetric absorbance read-out; inhibition, % at 20 µM; 0.78% of 360,000 active; AID 602399; in the data active = inhibition above about 26%
FAS TE block – blocks the thioesterase domain of human fatty acid synthase; P49327; recombinant FAS-TE, OMFH fluorogenic substrate, fluorescence endpoint; inhibition, % at 15 µM; 0.67% of 360,000 active; AID 602261;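 active = compounds whose normalised, plate-corrected inhibition of enzyme fluorescence in the single-dose primary screen is 50% or more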
GRIN3A LBD mod – modulators (binders) of human NR3A ligand-binding domain; AID 1259313; 2.5% of 340,000 active; NR3A LBD differential scanning fluorimetry, Tm shift; 0% = protein alone, 100% = glycine-bound protein; Tm shift relative to glycine control, % at 25 µM;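 active = melting temperature shift of at least 10% of the positive control shift, at one fixed dose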
Numbers stand for hits; i = inactive; nt = no result given. Hits are enriched below; roughly 4.3% of the tested compounds scored in any of these assays.

SMILES | rCAG RNA binder | NadD inh | FAS TE block | GRIN3A LBD mod
C/C(=N\NC(=O)COc1ccccc1)c1ccc(O)cc1 | i | i | i | 13
COc1ccc(-c2ccoc2)cc1[C@H]1[C@H]2C=CC[C@@H](C)[C@@H]2C(=O)N1Cc1ccccc1 | i | i | i | 14
CC(COc1ccccc1C#N)CN1CCC(C(O)(c2ccccc2)c2ccccc2)CC1 (stereo unspecified) | i | nt | nt | nt
O=S(=O)(Nc1nc2ccccc2s1)c1ccc(Br)s1 | 50 | i | i | i
Cc1cccc(NC(=O)c2oc(=O)c3ccccc3c2-c2ccccc2)c1C | i | i | i | 15.9
C/C(=N\OC(=O)c1ccc(F)cc1)c1sc(-c2ccccc2)nc1C | i | i | i | 11
Cc1ccc(S(=O)(=O)N/N=C/c2c[nH]c3ccccc23)cc1 | i | i | i | 30.6
O=C(/C=C/c1cccs1)Nc1nc(-c2ccccc2)cs1 | i | i | i | 17
CCCC(=O)N1CCC[C@]2(CC[C@H](CCC(=O)OCC)O2)C1 | i | nt | nt | nt
CCCCOc1ccc(C(=O)n2ccc3ccc(-c4ccc5ccn(Cc6cccc(C(=O)OC)c6)c5c4)cc32)cc1 | i | nt | nt | nt
COc1ccc(CCNC(=O)c2cc3c(C)nn(-c4ccccc4)c3s2)cc1OC | i | nt | nt | nt
CCOC(=O)C1=NOC(C(=O)NCCO)(C(=O)C2CC2)C1 (stereo unspecified) | i | nt | nt | nt
O=C(COC(=O)CCCCCN=C1NS(=O)(=O)c2ccccc21)Nc1ccc(Cl)c(Cl)c1 | i | i | i | 22
O=C(COc1ccc(Br)cc1)N1CCc2ccccc21 | i | i | i | 12.5
CCc1ccc(-c2cc(C)no2)cc1S(=O)(=O)Nc1ccc(Cl)cn1 | i | i | i | i
COc1cc(OC)c(OC)cc1/C=N/Nc1nc2ccccc2[nH]1 | i | i | i | i
Cc1cc(Br)cc(C)c1OCC(=O)NNC(=O)c1cccs1 | i | i | i | 13
COc1ccc(NC(=O)CN(C)C(=O)/C=C/c2cn(-c3ccccc3)nc2-c2ccc(F)cc2)cc1 | i | i | i | 10.4
COCc1nnc(NS(=O)(=O)c2ccc(NC(C)=O)cc2)s1 | i | i | i | i
CCOC(=O)c1nn(-c2ccccc2)c2nnc(Cc3ccc(Cl)cc3)c(=O)n12 | i | i | i | i
O=C(O)CCC(=O)Nc1cccc(C(=O)Nc2ccc(Br)cc2)c1 | i | i | i | i
C/C=C/C=C/C(=O)c1cc(C)c(OC(=O)CNC(=O)OC(C)(C)C)c(C)c1O | i | nt | nt | nt
Cc1cc(=O)n2[nH]c(-c3ccc(F)cc3)cc2n1 | i | i | i | i
CC[C@]12c3[nH]c4ccccc4c3CCN1C(=O)C(CC(=O)NCCN1CCOCC1)C[C@@H]2C(=O)N1CCN(C(=O)c2ccco2)CC1 (stereo partly specified) | i | i | i | i
Cc1ccc2cc(/C=N/Nc3nc4ccccc4[nH]3)c(Cl)nc2c1 | i | i | i | 11.7
SMILES | rCAG RNA binder | NadD inh | FAS TE block | GRIN3A LBD mod
O=S(=O)(Nc1nc2ccccc2nc1Cl)c1ccc(Cl)cc1 | i | i | i | i
N/C(=N\OC(=O)c1ccc2ccccc2c1)c1ccc(Br)cc1 | i | i | i | 24
CCCC(=O)NC(NC(=S)Nc1ccc(N=Nc2ccccc2)cc1)C(Cl)(Cl)Cl (stereo unspecified) | i | i | i | 22
Oc1ccc(N=Nc2n[nH]c(-c3ccc(Br)cc3)n2)cc1 | i | i | i | 26.9
O=C(N/N=C/c1ccc([N+](=O)[O-])o1)c1cc2c(ccc3ccccc32)o1 | i | i | i | i
O=C(/C=C\c1ccco1)Nc1nc(-c2ccc3ccccc3c2)cs1 | i | i | i | 25
O=C1NC(c2cccc(C(F)(F)F)c2)c2c(-c3ccccc3)n[nH]c21 (stereo unspecified) | i | nt | nt | nt
O=C(Nc1ccc(F)cc1)Nc1cc(OCC(F)(F)F)cc(OCC(F)(F)F)c1 | i | i | i | 27.1
Clc1ccc2[nH]c(-c3ccccc3)cc2c1 | i | i | i | 20
COc1ccc(NC(=O)Nc2ccc3nonc3c2)cc1 | i | i | i | 18.7
Oc1ccccc1C=NC(N=Cc1ccccc1O)c1ccccc1O (stereo unspecified) | i | nt | nt | nt
CN(C)CCCN(C(=O)c1ccc2c(c1)CCCC2)c1nc2ccc(Cl)cc2s1 | i | i | i | 11.0
COc1cc(NC(=O)c2ccnc(N)c2)cc(C(=O)Nc2cccc(C(F)(F)F)c2)c1 | i | i | i | 13
CC(Nc1nc(-c2ccc(Cl)cc2)cs1)c1nc2cc(Cl)c(N3CCCCC3)cc2n1CCOCCO (stereo unspecified) | i | i | i | i
O=C(O)CN1C(=O)/C(=C\c2cn(-c3ccccc3)nc2-c2ccccc2)SC1=S | nt | 31 | i | i
O=C(CSc1nnc(COc2ccc(Cl)cc2)n1Cc1ccco1)Nc1ccc(OCc2ccccc2)cc1 | i | nt | nt | nt
O=C(COC(=O)COc1ccc(Cl)cc1)Nc1ccc(F)c([N+](=O)[O-])c1 | i | i | i | 12
O=C(O)/C=C/C(=O)Nc1nccs1 | i | i | i | i
NC(=S)N/N=C/c1c(O)c(Br)cc2oc3c(c12)CCCC3 | i | i | i | 10
CCOc1ccccc1NC(=O)CC1(CC(=O)N2CCOCC2)CCCC1 | i | i | i | 13
